{
  "source": "the supplement of paper PMC9023506",
  "note": "Where a name gives a salt, the structure may show the parent alone.",
  "data": [
    {"system": "Danio rerio larvae (5 dpf)", "assay": "optomotor response to red moving lines, difference vs DMSO (percentage points (treated minus DMSO)); higher = more of the behaviour than the DMSO vehicle control", "details": "10 µM; exposure time: 3 h pre-incubation + 3 h imaging", "experimental": "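5-dpf wild-type zebrafish larvae were imaged in 96-well plates. They were treated with 190 Tocris FDA-approved drugs at 10 µM (1 µl/ml DMSO) for 3 h before and 3 h during imaging at 28.5 °C, 48 larvae per drug. Automated image analysis gave % time moving and optomotor responses. Values are drug group mean minus DMSO vehicle mean (n=844), in percentage points, for 10 behaviours.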", "values": [
      {"compound": "CCCCCCCCc1ccc(CCC(N)(CO)CO)cc1", "optomotor response to red moving lines": 2.93},
      {"compound": "Cc1ccsc1C(=CCCN1CCC[C@@H](C(=O)O)C1)c1sccc1C", "note": "[Tiagabine hydrochloride]", "optomotor response to red moving lines": 20.4},
      {"compound": "CC(=O)O[C@H]1C(=O)[C@@]2(C)[C@H]([C@H](OC(=O)c3ccccc3)[C@]3(O)C[C@H](OC(=O)[C@H](O)[C@@H](NC(=O)c4ccccc4)c4ccccc4)C(C)=C1C3(C)C)[C@]1(OC(C)=O)CO[C@@H]1C[C@@H]2O", "note": "[Taxol]", "optomotor response to red moving lines": 6.51},
      {"compound": "CN1CC(=O)N2[C@H](c3ccc4c(c3)OCO4)c3[nH]c4ccccc4c3C[C@@H]2C1=O", "note": "[Tadalafil]", "optomotor response to red moving lines": -0.75},
      {"compound": "Clc1ccc2nsnc2c1NC1=NCCN1", "note": "[Tizanidine hydrochloride]", "optomotor response to red moving lines": 18.1},
      {"compound": "Nc1cc(N2CCCCC2)nc(N)[n+]1[O-]", "note": "[Minoxidil]", "optomotor response to red moving lines": -13.4},
      {"compound": "CN(C)C(=N)NC(=N)N", "note": "[Metformin hydrochloride]", "optomotor response to red moving lines": 17.8},
      {"compound": "CC1CNc2c(cccc2S(=O)(=O)N[C@@H](CCCNC(=N)N)C(=O)N2CC[C@@H](C)C[C@@H]2C(=O)O)C1", "note": "(stereo not given in full) [Argatroban]", "optomotor response to red moving lines": -3.42},
      {"compound": "O=C(O)C[C@H](O)C[C@H](O)/C=C/c1c(C2CC2)nc2ccccc2c1-c1ccc(F)cc1", "note": "[Pitavastatin calcium]", "optomotor response to red moving lines": 3.56},
      {"compound": "CCN(CC)CCNC(=O)c1c(C)[nH]c(/C=C2\\C(=O)Nc3ccc(F)cc32)c1C", "note": "[Sunitinib malate]", "optomotor response to red moving lines": -0.697},
      {"compound": "NS(=O)(=O)Cc1noc2ccccc12", "note": "[Zonisamide]", "optomotor response to red moving lines": 13},
      {"compound": "OCCN(CCO)c1nc(N2CCCCC2)c2nc(N(CCO)CCO)nc(N3CCCCC3)c2n1", "note": "[Dipyridamole]", "optomotor response to red moving lines": -6.85},
      {"compound": "CCOC(=O)C1=C(C)NC(C)=C(C(=O)OC)C1c1cccc(Cl)c1Cl", "note": "(stereo not given) [Felodipine]", "optomotor response to red moving lines": 4.89},
      {"compound": "CS(=O)(=O)CCNCc1ccc(-c2ccc3ncnc(Nc4ccc(OCc5cccc(F)c5)c(Cl)c4)c3c2)o1", "note": "[Lapatinib]", "optomotor response to red moving lines": 0.000688},
      {"compound": "CNC(=O)c1ccccc1Sc1ccc2c(/C=C/c3ccccn3)n[nH]c2c1", "note": "[Axitinib]", "optomotor response to red moving lines": 1.5},
      {"compound": "COc1c(C)c2c(c(O)c1C/C=C(\\C)CCC(=O)O)C(=O)OC2", "note": "[Mycophenolic acid]", "optomotor response to red moving lines": -3.36},
      {"compound": "C#C[C@]1(O)CC[C@H]2[C@@H]3CCC4=CC(=O)CC[C@@H]4[C@H]3CC[C@@]21CC", "note": "[Levonorgestrel]", "optomotor response to red moving lines": 4.27},
      {"compound": "O=C(O)c1cc(/N=N/c2ccc(S(=O)(=O)Nc3ccccn3)cc2)ccc1O", "note": "[Sulfasalazine]", "optomotor response to red moving lines": 2.01},
      {"compound": "Nc1ncn([C@H]2C[C@H](O)[C@@H](CO)O2)c(=O)n1", "note": "[Decitabine]", "optomotor response to red moving lines": -3.68},
      {"compound": "CC(C)(C(=O)c1cccnc1)c1cccnc1", "note": "[Metyrapone]", "optomotor response to red moving lines": 4.83},
      {"compound": "O=C1CCc2cc(OCCCCc3nnnn3C3CCCCC3)ccc2N1", "note": "[Cilostazol]", "optomotor response to red moving lines": -8.76},
      {"compound": "Nc1nc(NC2CC2)c2ncn([C@H]3C=C[C@@H](CO)C3)c2n1", "note": "[Abacavir hemisulfate]", "optomotor response to red moving lines": -1.56},
      {"compound": "CCOC(=O)[C@H](CCc1ccccc1)N[C@@H](C)C(=O)N1[C@H](C(=O)O)C[C@@H]2CCC[C@@H]21", "note": "[Ramipril]", "optomotor response to red moving lines": -1.65},
      {"compound": "CCN(Cc1ccncc1)C(=O)C(CO)c1ccccc1", "note": "(stereo not given) [Tropicamide]", "optomotor response to red moving lines": 1.4},
      {"compound": "NS(=O)(=O)c1cc(C(=O)O)c(NCc2ccco2)cc1Cl", "note": "[Furosemide]", "optomotor response to red moving lines": 4.84},
      {"compound": "Nc1ncn([C@@H]2O[C@H](CO)[C@@H](O)[C@H]2O)c(=O)n1", "note": "[5-Azacytidine]", "optomotor response to red moving lines": 5.02},
      {"compound": "Nc1nc(F)nc2c1ncn2[C@@H]1O[C@H](CO)[C@@H](O)[C@@H]1O", "note": "[Fludarabine]", "optomotor response to red moving lines": -10.8},
      {"compound": "CC(C)[C@H]1CC[C@H](C(=O)N[C@H](Cc2ccccc2)C(=O)O)CC1", "note": "[Nateglinide]", "optomotor response to red moving lines": 12.8},
      {"compound": "CN(CCOc1ccc(NS(C)(=O)=O)cc1)CCc1ccc(NS(C)(=O)=O)cc1", "note": "[Dofetilide]", "optomotor response to red moving lines": -14.2},
      {"compound": "CC(=O)NC[C@H]1CN(c2ccc(N3CCOCC3)c(F)c2)C(=O)O1", "note": "[Linezolid]", "optomotor response to red moving lines": 4.59},
      {"compound": "CC1=Nc2ccc(Cl)cc2S(=O)(=O)N1", "note": "[Diazoxide]", "optomotor response to red moving lines": 0.599},
      {"compound": "CC(=O)S[C@@H]1CC2=CC(=O)CC[C@]2(C)[C@H]2CC[C@@]3(C)[C@@H](CC[C@@]34CCC(=O)O4)[C@H]12", "note": "[Spironolactone]", "optomotor response to red moving lines": 11.7},
      {"compound": "CO[C@H]1/C=C/O[C@@]2(C)Oc3c(C)c(O)c4c(O)c(c5c(nc6cc(C)ccn65)c4c3C2=O)NC(=O)/C(C)=C\\C=C\\[C@H](C)[C@H](O)[C@@H](C)[C@@H](O)[C@@H](C)[C@H](OC(C)=O)[C@@H]1C", "note": "[Rifaximin]", "optomotor response to red moving lines": 0.313},
      {"compound": "COc1ccc(C[C@@H](C)NC[C@H](O)c2ccc(O)c(NC=O)c2)cc1", "note": "[Arformoterol tartrate]", "optomotor response to red moving lines": -7.51},
      {"compound": "CC1(C)O[C@@H]2[C@@H](CO[C@@]3(COS(N)(=O)=O)OC(C)(C)O[C@@H]23)O1", "note": "[Topiramate]", "optomotor response to red moving lines": -0.793},
      {"compound": "C#CCN[C@@H]1CCc2ccccc21", "note": "[Rasagiline mesylate]", "optomotor response to red moving lines": 16.9},
      {"compound": "CN(C)CCC[C@@]1(c2ccc(F)cc2)OCc2cc(C#N)ccc21", "note": "[Escitalopram oxalate]", "optomotor response to red moving lines": -7.88},
      {"compound": "Cc1nc(-c2ccc(OCC(C)C)c(C#N)c2)sc1C(=O)O", "note": "[Febuxostat]", "optomotor response to red moving lines": -1.5},
      {"compound": "CC(C)N(CCCCOCC(=O)NS(C)(=O)=O)c1cnc(-c2ccccc2)c(-c2ccccc2)n1", "note": "[Selexipag]", "optomotor response to red moving lines": -8.23},
      {"compound": "CCc1nc(N)nc(N)c1-c1ccc(Cl)cc1", "note": "[Pyrimethamine]", "optomotor response to red moving lines": 8.52}
    ]}
  ]
}
